Laboratory results reported in ChEMBL document CHEMBL3988442, “University of Dundee, Small-Polar-MMV Screening Library” (2021).
For some of these results: Entries with a potency or affinity are not part of this list.

What was measured:
Set-up in all cases: scale not given: direction of the effect not stated beside the values
[1] = molecular target: Protein translocase subunit SecA (Escherichia coli (strain K12)) (UniProt P10408); assay: Assay to Identify E. coli SecA ATPase Inhibitors; format: functional; details: 30 µM
Protein translocase subunit SecA (Escherichia coli (strain K12)), sequence (P10408 whole entry): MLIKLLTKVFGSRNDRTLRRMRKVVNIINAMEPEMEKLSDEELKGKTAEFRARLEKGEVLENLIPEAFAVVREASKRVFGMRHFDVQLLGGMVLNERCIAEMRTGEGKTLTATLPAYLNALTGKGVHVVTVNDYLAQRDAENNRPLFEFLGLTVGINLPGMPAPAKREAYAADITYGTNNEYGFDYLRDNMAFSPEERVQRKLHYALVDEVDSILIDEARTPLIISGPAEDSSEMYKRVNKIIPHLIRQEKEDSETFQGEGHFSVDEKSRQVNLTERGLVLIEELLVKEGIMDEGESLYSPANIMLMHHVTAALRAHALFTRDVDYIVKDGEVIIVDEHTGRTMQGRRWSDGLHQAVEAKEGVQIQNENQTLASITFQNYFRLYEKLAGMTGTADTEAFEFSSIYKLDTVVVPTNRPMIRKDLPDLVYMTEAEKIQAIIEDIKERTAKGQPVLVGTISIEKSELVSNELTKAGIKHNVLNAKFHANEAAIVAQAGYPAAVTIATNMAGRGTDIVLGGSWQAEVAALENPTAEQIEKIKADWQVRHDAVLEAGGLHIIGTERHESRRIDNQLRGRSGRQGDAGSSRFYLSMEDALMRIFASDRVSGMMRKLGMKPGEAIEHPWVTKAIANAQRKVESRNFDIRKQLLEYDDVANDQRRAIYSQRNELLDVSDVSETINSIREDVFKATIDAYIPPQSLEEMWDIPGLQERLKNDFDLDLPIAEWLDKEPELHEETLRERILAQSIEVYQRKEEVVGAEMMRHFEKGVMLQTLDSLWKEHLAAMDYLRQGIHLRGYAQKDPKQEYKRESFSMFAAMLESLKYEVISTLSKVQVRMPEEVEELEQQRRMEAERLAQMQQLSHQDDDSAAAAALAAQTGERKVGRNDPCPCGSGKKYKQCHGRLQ

[2] = molecular target: T1, Ubiquitin-activating enzyme e1, putative (Leishmania donovani (strain BPK282A1)) (UniProt E9BSI1); assay: Leishmania donovani Ubiquitin Activating Enzyme (LdE1); format: functional; details: 30 µM
T1 sequence (whole entry): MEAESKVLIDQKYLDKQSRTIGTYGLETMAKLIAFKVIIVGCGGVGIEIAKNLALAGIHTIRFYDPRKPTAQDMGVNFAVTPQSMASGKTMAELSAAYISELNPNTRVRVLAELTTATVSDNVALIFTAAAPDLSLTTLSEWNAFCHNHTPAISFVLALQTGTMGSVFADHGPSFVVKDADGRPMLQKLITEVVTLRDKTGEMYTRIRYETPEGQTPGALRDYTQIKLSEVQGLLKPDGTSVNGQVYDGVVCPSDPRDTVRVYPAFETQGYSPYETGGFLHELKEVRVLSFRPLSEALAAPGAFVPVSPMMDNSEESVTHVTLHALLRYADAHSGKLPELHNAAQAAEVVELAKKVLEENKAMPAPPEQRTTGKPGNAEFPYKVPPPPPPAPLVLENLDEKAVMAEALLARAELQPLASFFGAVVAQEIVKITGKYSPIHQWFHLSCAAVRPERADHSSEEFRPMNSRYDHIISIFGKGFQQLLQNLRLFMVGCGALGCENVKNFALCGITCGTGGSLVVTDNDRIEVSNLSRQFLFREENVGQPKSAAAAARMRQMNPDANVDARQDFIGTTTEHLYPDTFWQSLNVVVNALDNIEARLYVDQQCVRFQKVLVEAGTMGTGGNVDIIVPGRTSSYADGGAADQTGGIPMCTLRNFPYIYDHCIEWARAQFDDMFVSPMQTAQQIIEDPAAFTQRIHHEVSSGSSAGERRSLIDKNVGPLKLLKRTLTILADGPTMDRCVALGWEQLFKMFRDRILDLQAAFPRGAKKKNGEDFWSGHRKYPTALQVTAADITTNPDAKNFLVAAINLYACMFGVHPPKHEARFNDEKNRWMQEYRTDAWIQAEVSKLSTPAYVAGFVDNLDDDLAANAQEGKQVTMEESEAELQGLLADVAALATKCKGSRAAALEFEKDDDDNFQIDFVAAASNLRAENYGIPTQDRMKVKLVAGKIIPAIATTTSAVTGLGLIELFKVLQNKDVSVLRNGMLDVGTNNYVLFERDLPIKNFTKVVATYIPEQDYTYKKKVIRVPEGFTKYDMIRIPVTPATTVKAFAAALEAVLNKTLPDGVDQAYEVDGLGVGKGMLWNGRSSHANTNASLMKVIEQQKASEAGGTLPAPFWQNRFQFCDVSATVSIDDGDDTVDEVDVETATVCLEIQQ

[3] = molecular target: T2, Aspartate--tRNA(Asp/Asn) ligase (Mycobacterium tuberculosis (strain ATCC 25618 / H37Rv)) (UniProt P9WFW3); assay: Assay for Asp RNA synthetase-1 from Mycobacterium tuberculosis; format: functional; details: 30 µM; note: in the data most compounds retested in dose-response had high values
T2 sequence (whole entry): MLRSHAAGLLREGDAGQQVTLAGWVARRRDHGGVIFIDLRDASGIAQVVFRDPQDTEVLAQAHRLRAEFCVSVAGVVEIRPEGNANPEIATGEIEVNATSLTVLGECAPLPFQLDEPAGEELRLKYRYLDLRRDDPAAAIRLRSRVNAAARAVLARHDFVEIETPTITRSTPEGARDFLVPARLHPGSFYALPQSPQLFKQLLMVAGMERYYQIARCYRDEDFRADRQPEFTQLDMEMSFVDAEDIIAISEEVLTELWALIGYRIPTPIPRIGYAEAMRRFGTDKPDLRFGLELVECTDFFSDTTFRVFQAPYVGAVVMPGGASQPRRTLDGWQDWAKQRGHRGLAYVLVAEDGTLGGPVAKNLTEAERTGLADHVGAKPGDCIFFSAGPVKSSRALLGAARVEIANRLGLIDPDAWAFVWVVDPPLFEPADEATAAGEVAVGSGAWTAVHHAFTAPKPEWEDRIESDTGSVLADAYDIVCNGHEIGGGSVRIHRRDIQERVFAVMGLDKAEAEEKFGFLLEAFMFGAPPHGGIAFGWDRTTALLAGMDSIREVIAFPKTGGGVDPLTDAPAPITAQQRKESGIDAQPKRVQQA

[4] = molecular target: Sialic acid-binding Ig-like lectin 9 (Homo sapiens) (UniProt Q9Y336); assay: Hs-Siglec9 ALPHAscreen SOP 20170721; details: 10 µM
Sialic acid-binding Ig-like lectin 9 (Homo sapiens), sequence (Q9Y336 whole entry): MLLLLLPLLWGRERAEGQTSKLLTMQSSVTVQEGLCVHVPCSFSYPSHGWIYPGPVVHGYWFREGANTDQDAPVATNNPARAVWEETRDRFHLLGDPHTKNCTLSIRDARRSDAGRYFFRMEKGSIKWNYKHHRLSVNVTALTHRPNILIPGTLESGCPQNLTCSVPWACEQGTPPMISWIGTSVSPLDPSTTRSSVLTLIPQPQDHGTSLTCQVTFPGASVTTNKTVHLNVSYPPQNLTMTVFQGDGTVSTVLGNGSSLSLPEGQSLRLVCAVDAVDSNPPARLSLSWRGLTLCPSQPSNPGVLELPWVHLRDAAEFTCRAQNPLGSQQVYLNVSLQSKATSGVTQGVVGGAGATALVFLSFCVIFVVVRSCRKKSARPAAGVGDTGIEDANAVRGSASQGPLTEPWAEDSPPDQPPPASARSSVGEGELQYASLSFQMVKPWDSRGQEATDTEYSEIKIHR

Trypanosoma cruzi = assay: Trypanosoma cruzi phosphomannomutase and mannose-1-phosphate guanylyltransferase assay; format: functional; details: 10 µM
[5] = molecular target: T3, Arginase-2, mitochondrial (Homo sapiens) (UniProt P78540); assay: in vitro enzyme assay to detect the production of urea directly proportional to the activity of Arginase II; format: functional; details: 33.3 µM; note: in the data most compounds retested in dose-response had high values
T3 sequence (whole entry): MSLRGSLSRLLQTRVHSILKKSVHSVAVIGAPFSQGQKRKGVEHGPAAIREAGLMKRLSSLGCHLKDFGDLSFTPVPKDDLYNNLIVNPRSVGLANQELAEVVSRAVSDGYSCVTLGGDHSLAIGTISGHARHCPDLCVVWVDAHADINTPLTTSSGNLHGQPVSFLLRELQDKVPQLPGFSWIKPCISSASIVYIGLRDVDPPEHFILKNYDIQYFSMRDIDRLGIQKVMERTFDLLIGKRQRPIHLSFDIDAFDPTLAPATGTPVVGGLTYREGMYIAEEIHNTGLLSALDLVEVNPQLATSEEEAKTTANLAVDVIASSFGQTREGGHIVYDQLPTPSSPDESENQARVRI

[6] = molecular target: T4, Proteasome subunit beta (Trypanosoma cruzi) (UniProt O96673); assay: Trypanosoma cruzi proteasome chymotrypsin-like activity (TcProtChymo) assay.; note: in the data most compounds retested in dose-response had high values; format: functional; details: 9.37 µM
T4 sequence (whole entry): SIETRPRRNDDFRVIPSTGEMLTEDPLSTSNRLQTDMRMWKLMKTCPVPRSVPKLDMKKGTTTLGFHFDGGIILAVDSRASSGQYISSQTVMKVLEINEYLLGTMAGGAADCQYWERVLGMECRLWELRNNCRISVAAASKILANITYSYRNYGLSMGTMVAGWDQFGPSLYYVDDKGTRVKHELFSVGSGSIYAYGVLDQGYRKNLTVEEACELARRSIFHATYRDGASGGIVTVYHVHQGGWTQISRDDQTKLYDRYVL

Homo sapiens = species on record: Homo sapiens; assay: To identify inhibition of the IFN signalling (Jak-Stat) pathway via expression of an eGFP reporter gene under the control of an IFN-stimulated response element (ISRE) containing MxA promoter.; format: functional; details: 30 µM
[7] = molecular target: Shiga toxin 2 (Escherichia coli O157:H7) (UniProt P09385+P09386); assay: E. coli 0.157:H7 Shiga Toxin SOP - stx2 screening assay; format: functional; details: 30 µM
[8] = molecular target: T5, Tyrosyl-tRNA synthetase, putative (Trypanosoma cruzi (strain CL Brener)) (UniProt Q4DSP6); assay: Trypanosoma cruzi tyrosyl tRNA synthetase (TcYRS) _High Tyrosine SOP; format: functional; details: 30 µM; note: in the data most compounds retested in dose-response had high values
T5 sequence (whole entry): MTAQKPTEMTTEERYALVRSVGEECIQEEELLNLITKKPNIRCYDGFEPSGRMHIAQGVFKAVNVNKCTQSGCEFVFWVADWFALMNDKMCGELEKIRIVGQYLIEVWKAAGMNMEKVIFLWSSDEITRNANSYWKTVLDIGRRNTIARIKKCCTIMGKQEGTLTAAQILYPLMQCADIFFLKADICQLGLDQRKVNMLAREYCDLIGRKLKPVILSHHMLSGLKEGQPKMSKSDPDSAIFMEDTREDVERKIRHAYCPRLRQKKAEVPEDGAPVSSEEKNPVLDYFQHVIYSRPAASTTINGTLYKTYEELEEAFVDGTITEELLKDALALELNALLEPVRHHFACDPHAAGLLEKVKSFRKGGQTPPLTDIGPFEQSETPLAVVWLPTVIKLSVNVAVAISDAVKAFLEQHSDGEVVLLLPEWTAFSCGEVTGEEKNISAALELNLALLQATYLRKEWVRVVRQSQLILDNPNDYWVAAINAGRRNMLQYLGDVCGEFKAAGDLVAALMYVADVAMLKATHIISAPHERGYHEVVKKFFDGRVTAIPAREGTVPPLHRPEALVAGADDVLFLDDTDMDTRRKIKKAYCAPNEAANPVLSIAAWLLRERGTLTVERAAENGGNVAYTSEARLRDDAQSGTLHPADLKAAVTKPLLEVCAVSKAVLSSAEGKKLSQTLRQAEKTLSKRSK

[9] = molecular target: T5, Tyrosyl-tRNA synthetase, putative (Trypanosoma cruzi (strain CL Brener)); assay: Trypanosoma cruzi tyrosyl tRNA synthetase (TcYRS) SOP; format: functional; details: 30 µM
[10] = molecular target: Chromo domain-containing protein 1 (Saccharomyces cerevisiae (strain ATCC 204508 / S288c) (Baker's yeast)) (UniProt P32657); assay: ScCHD-1 Enzyme Inhibition Assay; format: functional; details: 30 µM; note: in the data most compounds retested in dose-response had high values
Chromo domain-containing protein 1 (Saccharomyces cerevisiae (strain ATCC 204508 / S288c) (Baker's yeast)), sequence (P32657 whole entry, the tested form may be a part): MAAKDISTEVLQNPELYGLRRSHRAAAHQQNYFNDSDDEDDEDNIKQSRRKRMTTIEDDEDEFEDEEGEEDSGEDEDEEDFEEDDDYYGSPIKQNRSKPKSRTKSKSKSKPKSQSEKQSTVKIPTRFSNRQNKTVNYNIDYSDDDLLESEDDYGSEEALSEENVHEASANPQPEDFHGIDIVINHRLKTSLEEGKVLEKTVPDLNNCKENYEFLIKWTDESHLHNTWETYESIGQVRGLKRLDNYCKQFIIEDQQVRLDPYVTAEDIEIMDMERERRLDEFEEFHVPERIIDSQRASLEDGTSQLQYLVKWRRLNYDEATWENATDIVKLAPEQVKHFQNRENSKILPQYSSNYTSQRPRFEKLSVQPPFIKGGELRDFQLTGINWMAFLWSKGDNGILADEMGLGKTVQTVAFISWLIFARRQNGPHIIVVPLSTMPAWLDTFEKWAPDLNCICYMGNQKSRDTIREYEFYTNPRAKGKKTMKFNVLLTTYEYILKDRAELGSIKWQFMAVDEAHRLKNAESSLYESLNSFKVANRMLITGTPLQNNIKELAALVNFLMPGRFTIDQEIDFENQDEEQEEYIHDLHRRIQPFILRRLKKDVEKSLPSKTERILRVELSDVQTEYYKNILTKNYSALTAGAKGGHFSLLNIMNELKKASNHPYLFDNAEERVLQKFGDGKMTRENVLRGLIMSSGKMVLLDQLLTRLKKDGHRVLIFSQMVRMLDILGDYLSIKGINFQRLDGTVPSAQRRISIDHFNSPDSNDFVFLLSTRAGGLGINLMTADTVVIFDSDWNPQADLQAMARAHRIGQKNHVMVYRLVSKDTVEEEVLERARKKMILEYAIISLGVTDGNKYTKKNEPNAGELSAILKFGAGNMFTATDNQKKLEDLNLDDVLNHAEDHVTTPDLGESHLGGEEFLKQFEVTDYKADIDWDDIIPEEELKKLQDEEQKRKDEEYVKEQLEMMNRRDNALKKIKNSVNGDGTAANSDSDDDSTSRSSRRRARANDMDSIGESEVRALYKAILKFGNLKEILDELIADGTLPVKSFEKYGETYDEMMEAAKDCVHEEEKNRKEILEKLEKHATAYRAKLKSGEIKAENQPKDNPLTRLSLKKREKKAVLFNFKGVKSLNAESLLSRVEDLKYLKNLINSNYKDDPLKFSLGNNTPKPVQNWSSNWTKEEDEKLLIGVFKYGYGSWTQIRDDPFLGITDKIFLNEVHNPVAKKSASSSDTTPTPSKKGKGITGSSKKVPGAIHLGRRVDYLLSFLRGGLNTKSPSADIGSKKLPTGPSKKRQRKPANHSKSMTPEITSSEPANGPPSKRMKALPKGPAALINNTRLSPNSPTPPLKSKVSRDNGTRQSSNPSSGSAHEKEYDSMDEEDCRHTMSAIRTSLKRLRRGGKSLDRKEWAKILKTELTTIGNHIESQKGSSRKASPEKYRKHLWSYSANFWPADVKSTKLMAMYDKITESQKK

[11] = molecular target: AMP-activated protein kinase, AMPK (Homo sapiens) (UniProt P54646+O43741+P54619+Q9UGJ0+Q9Y478+Q13131+Q9UGI9); assay: AMP-dependent Kinase enzyme assay. An in vitro enzyme assay that detects ADP turnover that is directly proportional to AMPK activity. This uses naive AMPK that is activated during the assay with MK-8722; format: functional; details: 30 µM

Compound | Percent Effect [1] [%] | Percent Effect [2] [%] | Percent Effect [3] [%] | Percent Effect [4] [%] | Percent Effect (Trypanosoma cruzi) [%] | Percent Effect [5] [%] | Percent Effect [6] [%] | Percent Effect (Homo sapiens) [%] | Percent Effect [7] [%] | Percent Effect [8] [%] | Percent Effect [9] [%] | Percent Effect [10] [%] | Percent Effect [11] [%]
NC(=O)CN1CCCN(C(=O)Cc2ccc3ccccc3c2)CC1 | -7.48 | 0 | 2.66 | 1.74 | -13.2 | -6.21 | 0.594 | 24.3 | -25.4 | -0.526 | -5.13 | -8.56 | –
NC(=O)N1CC2(CCNCC2)c2cc(Cl)ccc21 | 0.158 | 1.3 | 0.933 | -0.465 | -3.38 | 4.11 | 8.84 | 10.9 | 4.45 | 0 | -2.5 | 2.33 | –
COCC(=O)NC1CC2(CCN(CCF)CC2)Oc2ccccc21 (stereo unspecified) | -7.73 | 1.3 | -6.51 | -0.183 | -2.63 | 1.37 | 8.67 | 16.2 | 6.84 | 0 | -2.5 | -22.9 | –
NC(=O)CN1CCCN(C(=O)Cc2ccc(F)c(Br)c2)CC1 | -6.33 | 10.7 | -0.338 | -0.341 | -3.61 | -0.444 | 12.6 | -6.89 | -17.2 | 4.74 | 7.69 | -9.76 | –
COc1ccc(-c2n[nH]cc2C2SCC(=O)Nc3[nH]ncc32)cc1 (stereo unspecified) | -3.63 | 0 | 0.479 | 3.15 | -3.41 | -17.8 | 14.9 | 16.2 | -3.31 | 2.13 | 7.79 | 0.161 | 21.7
CNCCc1nc2cc(Cl)ccc2[nH]1 | -7.19 | 0 | 0.126 | -5.75 | -7.11 | -3.65 | 5.58 | 5.87 | – | -4.92 | -6.17 | 0.639 | 1.26
NC[C@H]1[C@H]2CN(Cc3ccccc3)C[C@@H]12 | -1.98 | 19.5 | -0.091 | 2.06 | -0.938 | 1.83 | 7.81 | 31 | -5.17 | 4.83 | 15 | -6.97 | –
CC[C@H]1NCCC[C@]12CCC(=O)N2Cc1ccncc1 | -3.12 | 11.7 | 0.865 | 1.31 | 0 | 1.37 | -0.772 | -15 | -6.09 | 5.8 | 15 | -0.792 | –
CCc1noc(C(C)N2CCNCC2)n1 (stereo unspecified) | -5.07 | 5.33 | -11.9 | 0.232 | -0.602 | -2.22 | 13.3 | -0.55 | 6.76 | 2.63 | 2.56 | -9.82 | –
Cc1nc(CN2CCO[C@H]3[C@@H](OCc4ccccn4)CC[C@@H]32)cs1 | -6.18 | 9.09 | 3.07 | -6.32 | -3.6 | -2.43 | 10.2 | 4.6 | -1.17 | 4.74 | 7.69 | -4.92 | –
